The supplement of paper PMC3545927
This is one part of the list. No count for the full screen is at hand.

Biological target: furin, P09958
Test: furin cleavage Z-score vs untreated control; higher = more cleavage, active = 3.5 or more, inactive = 1 or less, 8 variable residues between constant flanks
In short: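 Cleavage by purified furin was measured on 8-mer peptides fused to a cDNA oligonucleotide and held on magnetic beads by their N-terminus. Reactions (0.01 ml, 1:10 enzyme:substrate) ran 7.5, 15 or 30 min in 50 mM HEPES pH 7.5 with CaCl2 and NaCl. Released DNA was adapter-tagged by PCR and sequenced, with read counts giving abundance. Log counts versus furin-free reactions were lowess-adjusted and scaled by median absolute deviation to give the cleavage Z-score.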

furin, P09958, sequence (P09958 whole entry): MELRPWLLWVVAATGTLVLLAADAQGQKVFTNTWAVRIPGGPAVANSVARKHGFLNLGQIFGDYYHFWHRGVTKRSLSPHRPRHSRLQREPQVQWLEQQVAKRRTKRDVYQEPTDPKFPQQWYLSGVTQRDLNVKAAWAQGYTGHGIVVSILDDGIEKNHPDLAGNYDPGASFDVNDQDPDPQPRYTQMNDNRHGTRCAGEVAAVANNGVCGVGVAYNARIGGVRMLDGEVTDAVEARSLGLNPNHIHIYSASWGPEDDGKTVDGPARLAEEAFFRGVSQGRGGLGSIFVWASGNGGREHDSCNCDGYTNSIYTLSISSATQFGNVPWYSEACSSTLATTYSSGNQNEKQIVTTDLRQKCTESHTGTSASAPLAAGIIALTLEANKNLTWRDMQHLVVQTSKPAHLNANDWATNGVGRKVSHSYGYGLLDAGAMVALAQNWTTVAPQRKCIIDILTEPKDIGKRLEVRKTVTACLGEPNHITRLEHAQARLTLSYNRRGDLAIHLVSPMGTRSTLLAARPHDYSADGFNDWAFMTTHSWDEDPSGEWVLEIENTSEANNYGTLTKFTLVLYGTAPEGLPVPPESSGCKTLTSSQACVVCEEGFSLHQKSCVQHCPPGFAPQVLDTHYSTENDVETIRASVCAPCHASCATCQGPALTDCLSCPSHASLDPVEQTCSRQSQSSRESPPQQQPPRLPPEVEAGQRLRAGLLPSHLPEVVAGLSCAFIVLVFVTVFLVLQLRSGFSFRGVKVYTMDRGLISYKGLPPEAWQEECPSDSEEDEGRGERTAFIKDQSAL

CARVKRVSHSAGNASASA [FS-2619]
furin cleavage Z-score (7.5 min): -0.25 (inactive)
furin cleavage Z-score (15 min): 0.383 (inactive)
furin cleavage Z-score (30 min): 1.16

CARVPRDWDPAGNASASA [FS-1940]
furin cleavage Z-score (7.5 min): -0.333 (inactive)
furin cleavage Z-score (15 min): -0.446 (inactive)
furin cleavage Z-score (30 min): 1.11

CARQKRRAKPAGNASASA [FS-1864]
furin cleavage Z-score (7.5 min): 5.33 (active)
furin cleavage Z-score (15 min): 6.71 (active)
furin cleavage Z-score (30 min): 6.66 (active)

CARQKRNKIPAGNASASA [FS-2290]
furin cleavage Z-score (7.5 min): 0.00727 (inactive)
furin cleavage Z-score (15 min): -0.821 (inactive)
furin cleavage Z-score (30 min): 0.672 (inactive)

CARVKRYRQSAGNASASA [FS-2243]
furin cleavage Z-score (7.5 min): 3.13
furin cleavage Z-score (15 min): 4.29 (active)
furin cleavage Z-score (30 min): 5.21 (active)

CARVKRPQLMAGNASASA [FS-2532]
furin cleavage Z-score (7.5 min): 1.35
furin cleavage Z-score (15 min): -0.179 (inactive)
furin cleavage Z-score (30 min): -0.384 (inactive)

CAEVPCHRQSAGNASASA [HC2402]
furin cleavage Z-score (7.5 min): 0.566 (inactive)
furin cleavage Z-score (15 min): 0.909 (inactive)
furin cleavage Z-score (30 min): 1.17

CARQKRREERAGNASASA [FS-1865]
furin cleavage Z-score (7.5 min): -0.0741 (inactive)
furin cleavage Z-score (15 min): 1.57
furin cleavage Z-score (30 min): 0.905 (inactive)

CARVKRRADPAGNASASA [FS-2197]
furin cleavage Z-score (7.5 min): 8.92 (active)
furin cleavage Z-score (15 min): 9.27 (active)
furin cleavage Z-score (30 min): 8.27 (active)

CARVKRRLLMAGNASASA [FS-2318]
furin cleavage Z-score (7.5 min): 1.78
furin cleavage Z-score (15 min): 2.84
furin cleavage Z-score (30 min): 5.21 (active)

CAVMCCSMSYAGNASASA [HC2006]
furin cleavage Z-score (7.5 min): 0.223 (inactive)
furin cleavage Z-score (15 min): 0.521 (inactive)
furin cleavage Z-score (30 min): 0.261 (inactive)

CAVVCCPMSYAGNASASA [HC120]
furin cleavage Z-score (7.5 min): -0.00854 (inactive)
furin cleavage Z-score (15 min): 1.19
furin cleavage Z-score (30 min): 0.154 (inactive)

CARVKRRIENAGNASASA [FS-2533]
furin cleavage Z-score (7.5 min): 4.86 (active)
furin cleavage Z-score (15 min): 7.07 (active)
furin cleavage Z-score (30 min): 8.34 (active)

CARVKRQKISAGNASASA [FS-1939]
furin cleavage Z-score (7.5 min): 2.51
furin cleavage Z-score (15 min): 3.08
furin cleavage Z-score (30 min): 4.8 (active)

CARVKRPIENAGNASASA [FS-2531]
furin cleavage Z-score (7.5 min): -0.853 (inactive)
furin cleavage Z-score (15 min): 0.717 (inactive)
furin cleavage Z-score (30 min): -0.955 (inactive)

CARSFRRIAGAGNASASA [FS-2804]
furin cleavage Z-score (7.5 min): -0.414 (inactive)
furin cleavage Z-score (15 min): -1.36 (inactive)
furin cleavage Z-score (30 min): -1.34 (inactive)

CARVKRTHVPAGNASASA [FS-2242]
furin cleavage Z-score (7.5 min): 4.22 (active)
furin cleavage Z-score (15 min): 8.01 (active)
furin cleavage Z-score (30 min): 3.97 (active)

CARVKRFIQEAGNASASA [FS-2099]
furin cleavage Z-score (7.5 min): 5.75 (active)
furin cleavage Z-score (15 min): 5.53 (active)
furin cleavage Z-score (30 min): 5.92 (active)

CASTMCSAHLAGNASASA [HC2506]
furin cleavage Z-score (7.5 min): -0.111 (inactive)
furin cleavage Z-score (15 min): 1.36
furin cleavage Z-score (30 min): 2.15

CADSMEECSQAGNASASA [HC1817]
furin cleavage Z-score (7.5 min): 1.19
furin cleavage Z-score (15 min): 1.94
furin cleavage Z-score (30 min): 0.888 (inactive)

CAEYEVPCHRAGNASASA [HC2449]
furin cleavage Z-score (7.5 min): -0.191 (inactive)
furin cleavage Z-score (15 min): 0.0222 (inactive)
furin cleavage Z-score (30 min): -0.958 (inactive)

CANSSRSKKPAGNASASA [FS-947]
furin cleavage Z-score (7.5 min): -0.794 (inactive)
furin cleavage Z-score (15 min): -0.615 (inactive)
furin cleavage Z-score (30 min): -1.7 (inactive)

CARVKRNILAAGNASASA [FS-1872]
furin cleavage Z-score (7.5 min): 5.27 (active)
furin cleavage Z-score (15 min): 8.45 (active)
furin cleavage Z-score (30 min): 8.24 (active)

CARSIRDILAAGNASASA [FS-1840]
furin cleavage Z-score (7.5 min): -1.31 (inactive)
furin cleavage Z-score (15 min): 1.74
furin cleavage Z-score (30 min): 2.38

CAHWSMSKRDAGNASASA [FS-335]
furin cleavage Z-score (7.5 min): -1.15 (inactive)
furin cleavage Z-score (15 min): 0.288 (inactive)
furin cleavage Z-score (30 min): 0.917 (inactive)

CACVSRSKRDAGNASASA [FS-407]
furin cleavage Z-score (7.5 min): 13 (active)
furin cleavage Z-score (15 min): 10.3 (active)
furin cleavage Z-score (30 min): 7.76 (active)

CACVLRSKRDAGNASASA [FS-406]
furin cleavage Z-score (7.5 min): 9.82 (active)
furin cleavage Z-score (15 min): 8.74 (active)
furin cleavage Z-score (30 min): 6.13 (active)

CASTPCSANLAGNASASA [HC2561]
furin cleavage Z-score (7.5 min): 0.829 (inactive)
furin cleavage Z-score (15 min): 0.852 (inactive)
furin cleavage Z-score (30 min): 0.011 (inactive)

CADVVTKLPLAGNASASA [HC1459]
furin cleavage Z-score (7.5 min): 0.775 (inactive)
furin cleavage Z-score (15 min): 0.418 (inactive)
furin cleavage Z-score (30 min): 0.0796 (inactive)

CAPKARRKRYAGNASASA [FS-619]
furin cleavage Z-score (7.5 min): 11.3 (active)
furin cleavage Z-score (15 min): 13.4 (active)
furin cleavage Z-score (30 min): 11.2 (active)

CARTSRRKRYAGNASASA [FS-958]
furin cleavage Z-score (7.5 min): 11.4 (active)
furin cleavage Z-score (15 min): 13.5 (active)
furin cleavage Z-score (30 min): 9.45 (active)

CAFTEAMTRYAGNASASA [HC1540]
furin cleavage Z-score (7.5 min): 1.26
furin cleavage Z-score (15 min): -0.149 (inactive)
furin cleavage Z-score (30 min): -0.331 (inactive)

CAPLAVMGSSAGNASASA [HC1462]
furin cleavage Z-score (7.5 min): 0.481 (inactive)
furin cleavage Z-score (15 min): 1.18
furin cleavage Z-score (30 min): -0.14 (inactive)

CARTSRRKRAAGNASASA [FS-1274]
furin cleavage Z-score (7.5 min): 10.3 (active)
furin cleavage Z-score (15 min): 9.52 (active)
furin cleavage Z-score (30 min): 6.92 (active)

CAITLPQDAVAGNASASA [HC898]
furin cleavage Z-score (7.5 min): -0.191 (inactive)
furin cleavage Z-score (15 min): -0.999 (inactive)
furin cleavage Z-score (30 min): -1.58 (inactive)

CAITAYAQQTAGNASASA [HC675]
furin cleavage Z-score (7.5 min): -0.902 (inactive)
furin cleavage Z-score (15 min): -0.292 (inactive)
furin cleavage Z-score (30 min): -0.928 (inactive)

CAGADTAACGAGNASASA [HC654]
furin cleavage Z-score (7.5 min): -0.934 (inactive)
furin cleavage Z-score (15 min): -0.244 (inactive)
furin cleavage Z-score (30 min): -0.368 (inactive)

CACGWAGWLLAGNASASA [HC206]
furin cleavage Z-score (7.5 min): 0.181 (inactive)
furin cleavage Z-score (15 min): -0.831 (inactive)
furin cleavage Z-score (30 min): -0.0867 (inactive)

CAENTTPCSGAGNASASA [HC1981]
furin cleavage Z-score (7.5 min): -1.67 (inactive)
furin cleavage Z-score (15 min): 0.267 (inactive)
furin cleavage Z-score (30 min): -0.382 (inactive)

CASAPSLKATAGNASASA [HC1264]
furin cleavage Z-score (7.5 min): -1.75 (inactive)
furin cleavage Z-score (15 min): -0.175 (inactive)
furin cleavage Z-score (30 min): -1.74 (inactive)

CAMEECSQQLAGNASASA [HC1762]
furin cleavage Z-score (7.5 min): 1.29
furin cleavage Z-score (15 min): 0.207 (inactive)
furin cleavage Z-score (30 min): 0.503 (inactive)

CAGARRAKRKAGNASASA [FS-1326]
furin cleavage Z-score (7.5 min): 5.27 (active)
furin cleavage Z-score (15 min): 5.92 (active)
furin cleavage Z-score (30 min): 5.79 (active)

CAMAARMKRKAGNASASA [FS-1467]
furin cleavage Z-score (7.5 min): 8.01 (active)
furin cleavage Z-score (15 min): 8.75 (active)
furin cleavage Z-score (30 min): 8.6 (active)

CAVCPRMKRKAGNASASA [FS-385]
furin cleavage Z-score (7.5 min): 6.36 (active)
furin cleavage Z-score (15 min): 7.19 (active)
furin cleavage Z-score (30 min): 7.64 (active)

CAMEECSQHKAGNASASA [HC1774]
furin cleavage Z-score (7.5 min): -0.682 (inactive)
furin cleavage Z-score (15 min): 0.0797 (inactive)
furin cleavage Z-score (30 min): -0.301 (inactive)
